# Laboratory results reported in PubChem BioAssay AID1159580 (chemical genetic matrix, 2015).
# In all, about 5,500 compounds went through this assay and about 2,000 (36%) were called active. Roughly 18% stayed inconclusive and do not appear here. The list shows a part of the results. Values without a mark were called inactive. No stated cut-off is given here; in the data, active means normalized growth mostly below about 0.91 (no sharp cut-off); inconclusive means no clear call, values can overlap the other calls; inactive means mostly above about 0.92.
# Assay: chemical genetic growth profiling, strain panel (AID 1159580);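 further: tested at 20 µM; growth read once vehicle control cultures reached saturation at 30 °C; 1 = growth at the plate median or of vehicle wells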
# Settings: S. cerevisiae deletion strains, growth OD
smiles,measurement,setting,value
COc1ccc(-c2cc(=O)c3c(O)c(OC)c(OC)c(OC)c3o2)cc1OC,normalized growth,"locus YAL021C, strain ccr4, stronger effect = lower value",0.997
same,normalized growth,"locus YAL026C, strain drs2, stronger effect = lower value",0.974
same,normalized growth,"locus YAL030W, strain snc1, stronger effect = lower value",0.995
same,normalized growth,"locus YBL061C, strain skt5, stronger effect = lower value",0.991
same,normalized growth,"locus YBR009C, strain hhf1, stronger effect = lower value",0.965
same,normalized growth,"locus YBR023C, strain chs3, stronger effect = lower value",1
same,normalized growth,"locus YBR171W, strain sec66, stronger effect = lower value",0.994
same,normalized growth,"locus YBR231C, strain swc5, stronger effect = lower value",0.976
same,normalized growth,"locus YBR279W, strain paf1, stronger effect = lower value",0.995
same,normalized growth,"locus YCL011C, strain gbp2, stronger effect = lower value",0.989
same,normalized growth,"locus YCL016C, strain dcc1, stronger effect = lower value",0.996
same,normalized growth,"locus YCL069W, strain vba3, stronger effect = lower value",1.01
same,normalized growth,"locus YCR088W, strain abp1, stronger effect = lower value",0.997
same,normalized growth,"locus YDL005C, strain med2, stronger effect = lower value",0.998
same,normalized growth,"locus YDL040C, strain nat1, stronger effect = lower value",1.02
same,normalized growth,"locus YDR001C, strain nth1, stronger effect = lower value",1
same,normalized growth,"locus YDR069C, strain doa4, stronger effect = lower value",0.972
same,normalized growth,"locus YDR137W, strain rgp1, stronger effect = lower value",1.2 [resistant] (active)
same,normalized growth,"locus YDR159W, strain sac3, stronger effect = lower value",0.967
same,normalized growth,"locus YDR195W, strain ref2",1.03
same,normalized growth,"locus YDR297W, strain sur2, stronger effect = lower value",0.988
same,normalized growth,"locus YDR334W, strain swr1, stronger effect = lower value",1
same,normalized growth,"locus YDR335W, strain msn5, stronger effect = lower value",1
same,normalized growth,"locus YDR392W, strain spt3, stronger effect = lower value",0.867
same,normalized growth,"locus YEL003W, strain gim4, stronger effect = lower value",0.994
same,normalized growth,"locus YEL037C, strain rad23, stronger effect = lower value",0.997
same,normalized growth,"locus YEL061C, strain CIN8 (second series), stronger effect = lower value",1.02
same,normalized growth,"locus YER015W, strain faa2, stronger effect = lower value",0.989
same,normalized growth,"locus YER016W, strain bim1, stronger effect = lower value",1.04
same,normalized growth,"locus YER111C, strain swi4, stronger effect = lower value",0.987
same,normalized growth,"locus YER155C, strain BEM2 (second series), stronger effect = lower value",0.939
same,normalized growth,"locus YFR010W, strain ubp6, stronger effect = lower value",0.997
same,normalized growth,"locus YGL167C, strain pmr1, stronger effect = lower value",0.992
same,normalized growth,"locus YGL173C, strain kem1, stronger effect = lower value",0.991
same,normalized growth,"locus YGL227W, strain vid30, stronger effect = lower value",0.99
same,normalized growth,"locus YGL240W, strain doc1, stronger effect = lower value",0.983
same,normalized growth,"locus YGL253W, strain hxk2, stronger effect = lower value",0.951
same,normalized growth,"locus YHR013C, strain ard1, stronger effect = lower value",1.01
same,normalized growth,"locus YHR027C, strain rpn1, stronger effect = lower value",1
same,normalized growth,"locus YHR030C, strain SLT2, stronger effect = lower value",0.961
same,normalized growth,"locus YHR079C, strain IRE1, stronger effect = lower value",0.949
same,normalized growth,"locus YHR142W, strain chs7, stronger effect = lower value",0.953
same,normalized growth,"locus YJL092W, strain hpr5, stronger effect = lower value",1
same,normalized growth,"locus YJL095W, strain BCK1 (second series), stronger effect = lower value",0.992
same,normalized growth,"locus YJL095W, strain BCK1, stronger effect = lower value",1.01
same,normalized growth,"locus YJL115W, strain asf1, stronger effect = lower value",0.996
same,normalized growth,"locus YJL129C, strain trk1, stronger effect = lower value",0.949
same,normalized growth,"locus YJL154C, strain vps35, stronger effect = lower value",0.998
same,normalized growth,"locus YJL164C, strain tpk1, stronger effect = lower value",0.995
same,normalized growth,"locus YJL166W, strain qcr8, stronger effect = lower value",0.974
same,normalized growth,"locus YJL187C, strain SWE1, stronger effect = lower value",0.989
same,normalized growth,"locus YJR066W, strain TOR1, stronger effect = lower value",0.914
same,normalized growth,"locus YKL160W, strain elf1, stronger effect = lower value",0.994
same,normalized growth,"locus YKR026C, strain gcn3, stronger effect = lower value",0.995
same,normalized growth,"locus YKR091W, strain srl3, stronger effect = lower value",1.03
same,normalized growth,"locus YLL001W, strain dnm1, stronger effect = lower value",0.984
same,normalized growth,"locus YLL026W, stronger effect = lower value",0.998
same,normalized growth,"locus YLL041C, strain sdh2, stronger effect = lower value",1
same,normalized growth,"locus YLR027C, strain aat2, stronger effect = lower value",0.997
same,normalized growth,"locus YLR113W, strain HOG1, stronger effect = lower value",1
same,normalized growth,"locus YLR221C, strain rsa3, stronger effect = lower value",0.943
same,normalized growth,"locus YLR258W, strain gsy2, stronger effect = lower value",1
same,normalized growth,"locus YLR262C, strain YPT6 (second series), stronger effect = lower value",0.985
same,normalized growth,"locus YLR320W, strain mms22, stronger effect = lower value",0.975
same,normalized growth,"locus YLR342W, strain FKS1, stronger effect = lower value",1
same,normalized growth,"locus YLR357W, strain rsc2, stronger effect = lower value",0.972
same,normalized growth,"locus YLR370C, strain arc18, stronger effect = lower value",0.986
same,normalized growth,"locus YLR384C, strain iki3, stronger effect = lower value",0.974
same,normalized growth,"locus YML120C, strain ndi1, stronger effect = lower value",0.989
same,normalized growth,"locus YMR058W, strain fet3, stronger effect = lower value",0.815 (active)
same,normalized growth,"locus YMR125W, strain sto1, stronger effect = lower value",1.01
same,normalized growth,"locus YMR129W, stronger effect = lower value",1.01
same,normalized growth,"locus YMR205C, strain PFK2, stronger effect = lower value",1
same,normalized growth,"locus YMR231W, strain pep5, stronger effect = lower value",1
same,normalized growth,"locus YNL071W, strain lat1, stronger effect = lower value",0.994
same,normalized growth,"locus YNL183C, strain NPR1, stronger effect = lower value",0.944
same,normalized growth,"locus YNL209W, strain ssb2, stronger effect = lower value",0.998
same,normalized growth,"locus YNL248C, strain rpa49, stronger effect = lower value",0.971
same,normalized growth,"locus YNL322C, strain KRE1 (second series), stronger effect = lower value",1
same,normalized growth,"locus YNR049C, strain mso1, stronger effect = lower value",1.01
same,normalized growth,"locus YOR001W, strain rrp6, stronger effect = lower value",0.94
same,normalized growth,"locus YOR070C, strain gyp1, stronger effect = lower value",0.978
same,normalized growth,"locus YOR080W, strain dia2, stronger effect = lower value",0.999
same,normalized growth,"locus YOR083W, strain WHI5, stronger effect = lower value",0.991
same,normalized growth,"locus YOR106W, strain vam3, stronger effect = lower value",0.954
same,normalized growth,"locus YOR231W, strain MKK1, stronger effect = lower value",0.95
same,normalized growth,"locus YOR265W, strain rbl2, stronger effect = lower value",0.993
same,normalized growth,"locus YOR270C, strain vph1, stronger effect = lower value",0.962
same,normalized growth,"locus YOR290C, strain snf2, stronger effect = lower value",0.994
same,normalized growth,"locus YPL051W, strain arl3, stronger effect = lower value",0.947
same,normalized growth,"locus YPL078C, strain atp4, stronger effect = lower value",0.979
same,normalized growth,"locus YPL106C, strain sse1, stronger effect = lower value",0.953
same,normalized growth,"locus YPL240C, strain hsp82, stronger effect = lower value",1.03
same,normalized growth,"locus YPL256C, strain CLN2, stronger effect = lower value",0.971
